Screening results (PubChem BioAssay)
A selection: hits, their analogues and other compounds. The true share with any hit is near 2%.
TR SRC2 fluor cs: Total Fluorescence Counterscreen for Inhibitors of the Interaction of Thyroid Hormone Receptor and Steroid Receptor Coregulator 2; AID 1479, 2009; Potency, µM (highest dose often 106 µM), for the others: at the top dose fluorescence change, negative = quenching; TRb/SRC2 Texas Red total fluorescence interference; actives 0.29% (n = 280,000); active = well fitted curve in either direction with a large enough effect; inconclusive = small, poorly fitted or top-dose-only effect; note: potency is the fitted concentration of half-maximal effect; % is set by controls: 0 for no effect and ±100 for the full control effect
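Human TRb ligand-binding domain at 0.6 uM with 20 nM Texas Red SRC2 peptide in Tris buffer containing 1 uM T3 and 5% DMSO, incubated with compound 5 h at ambient temperature. Total fluorescence (555/632 nm) calculated as parallel + 2 × perpendicular.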
TRb-SRC2 inh: qHTS for Inhibitors of the Interaction of Thyroid Hormone Receptor and Steroid Receptor Coregulator 2; Thyroid hormone receptor beta (Homo sapiens), P10828; TRbeta-SRC2 peptide binding, fluorescence polarization; receptor liganded with 1 µM T3; Potency, µM (highest dose often 106 µM), for the others: at the top dose activity change, negative = inhibition, hits mostly inhibitors; actives 0.065% (n = 280,000);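 note: potency is the fitted concentration of half-maximal effect; plate controls were bound peptide for no effect and peptide without receptor for full effect; nearly all actives have a fitted effect of over 50% in size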
Target sequence (P10828 whole entry, looked up): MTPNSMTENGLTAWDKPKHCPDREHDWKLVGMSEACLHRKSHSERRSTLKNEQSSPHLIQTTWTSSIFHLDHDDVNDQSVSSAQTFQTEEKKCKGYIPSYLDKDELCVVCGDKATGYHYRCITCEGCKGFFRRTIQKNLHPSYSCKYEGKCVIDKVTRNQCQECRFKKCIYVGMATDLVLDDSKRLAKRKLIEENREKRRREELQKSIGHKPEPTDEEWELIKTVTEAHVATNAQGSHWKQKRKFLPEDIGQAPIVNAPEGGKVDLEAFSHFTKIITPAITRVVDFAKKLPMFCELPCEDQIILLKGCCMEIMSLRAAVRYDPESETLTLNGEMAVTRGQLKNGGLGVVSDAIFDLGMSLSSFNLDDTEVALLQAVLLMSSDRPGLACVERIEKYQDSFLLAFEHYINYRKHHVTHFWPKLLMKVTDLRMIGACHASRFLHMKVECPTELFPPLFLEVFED
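Human TRb ligand-binding domain (0.6 uM) is mixed with 20 nM Texas Red SRC2 peptide and 1 uM T3; after compound addition and 5 hr at ambient temperature, polarization is measured and normalized to unbound and bound controls.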
HTT aggregate: qHTS Multiplex Assay to Identify Dual Action Probes in a Cell Model of Huntington: Aggregate Formation (GFP); PC12 HttQ103-GFP aggregates, Acumen cytometry, 40 h; Potency, µM (titrated, usually from 46.1 µM), for inactives: at the top dose activity change, negative = inhibition, hits mostly inhibitors; actives 1.1% (n = 220,000); note: potency is the fitted concentration of half-maximal effect; % is set by controls: 0 for no effect and ±100 for the full control effect; nearly all actives have a fitted effect of over 60% in size
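Aggregate formation scored by laser-scanning cytometer (488 excitation, 500–530 emission) in lysed PC12 cells expressing Q103-GFP after 100 nM tebufenozide induction; library tested in dose series, with ATPLite reagent added in the multiplex.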
KDM4E inh: qHTS Assay for Inhibitors of Human Jumonji Domain Containing 2E (JMJD2E); JMJD2E catalytic domain, FDH-coupled NADH fluorescence (FDH is formaldehyde dehydrogenase); Potency, µM (highest dose often 57.1 µM), inactives show top-dose activity change, negative = inhibition, most hits filed as inhibitors; actives 1.6% (n = 230,000); active = well fitted inhibition curve with a large enough effect, not every such curve was filed as active; inconclusive = small, poorly fitted or top-dose-only effect, or another doubt; inactive = no such curve, though single readings can be large or run the other way;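 note: potency is the fitted concentration of half-maximal effect; 0% = wells with enzyme and -100% = buffer wells without enzyme; nearly all actives have a fitted effect of over 50% in size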
Target sequence (B2RXH2 1-337 limits assumed): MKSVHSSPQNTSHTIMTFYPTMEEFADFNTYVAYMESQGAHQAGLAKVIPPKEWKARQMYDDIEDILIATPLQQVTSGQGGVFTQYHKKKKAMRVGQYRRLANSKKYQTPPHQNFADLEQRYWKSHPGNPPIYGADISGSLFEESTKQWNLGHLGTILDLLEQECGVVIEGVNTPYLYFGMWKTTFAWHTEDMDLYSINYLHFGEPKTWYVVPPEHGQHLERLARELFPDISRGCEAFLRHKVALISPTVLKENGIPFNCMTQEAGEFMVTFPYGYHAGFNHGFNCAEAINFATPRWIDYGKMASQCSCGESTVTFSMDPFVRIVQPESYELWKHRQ
HTT ATP protect: qHTS Multiplex Assay to Identify Dual Action Probes in a Cell Model of Huntington: Cytoprotection (ATP). actives 0.14% (n = 230,000). PC12 HTT-Q103 induced, cytoprotection, ATP luminescence, 40 h. Potency, µM (series often up to 56.4 µM), for the others: cytoprotection (ATP increase), usual class: activators; note: potency is the fitted concentration of half-maximal effect; % of control where 0% means no effect; nearly all actives have a fitted effect of over 45% in size
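Compounds were screened for protection of PC12 cells against cell death after tebufenozide induction (100 nM final) of mutant Huntingtin exon 1 (Q103) fused to GFP.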
FBPA coupling cs: qHTS Assay for Inhibitors of Fructose-1,6-bisphosphate Aldolase from Giardia Lamblia: Coupling assay counterscreen. coupling enzyme system counterscreen, AmpLite Red fluorescence. actives 0.67% (n = 290,000). activity change, negative = inhibition, % at 58.2 µM, hits read low; in the data active = activity change below about -30%; note: % is set by controls: 0 for no effect and ±100 for the full control effect
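Compounds tested against the coupling enzymes alone at 57.5 uM final; readout was AmpLite Red fluorescence (525/598 nm) after 20 min at RT.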
Active calls of the source: *; [ ] = remark or other dose. Unless noted, calls come from the whole dose curve; as a rule, active = well fitted curve in the direction sought with a large enough effect; inconclusive = small, poorly fitted or top-dose-only effect, or another doubt; inactive = no such curve, though single readings can be large; an effect the other way counts as inactive or inconclusive.

How did S=C(NCCc1ccccc1)Nc1cnc2ccccc2c1 do in these assays?
TR SRC2 fluor cs: -3.8%; TRb-SRC2 inh: -6.5%; HTT aggregate: -10.1%; KDM4E inh: 25.1µM*; FBPA coupling cs: -0.1

What do the screens show for `COc1ccc(O)c(/C=N/NC(=O)c2ccc(CSc3nc(C)cc(C)n3)cc2)c1`?
TR SRC2 fluor cs: -3.6%; TRb-SRC2 inh: 7.8%; HTT aggregate: 5.62µM*; KDM4E inh: inconclusive; HTT ATP protect: -10.4%[10 µM]; FBPA coupling cs: 1.2

What do the screens show for `Cc1ccccc1NC(=O)CNC(=O)c1ccc(C(F)(F)F)cc1`?
TR SRC2 fluor cs: -2.4%; TRb-SRC2 inh: 1.4%; HTT aggregate: 5.5%; KDM4E inh: 12.3%; HTT ATP protect: 14.8%[10 µM]; FBPA coupling cs: 0.2

How did O=S(=O)(c1ccc(F)cc1)c1snnc1-c1ccccc1 do in these assays?
TR SRC2 fluor cs: 0.1%; TRb-SRC2 inh: -8.1%; HTT aggregate: inconclusive; KDM4E inh: -28.1%; HTT ATP protect: inconclusive; FBPA coupling cs: -30.5*

What do the screens show for `C=CCSCC(N)C(=O)O` (centres undefined)?
TR SRC2 fluor cs: -1.8%; TRb-SRC2 inh: 6.8%; KDM4E inh: inconclusive; FBPA coupling cs: 1.9

What do the screens show for `CCc1cc(N2CCOCC2)cc2c1[nH]c1ccccc12`?
TR SRC2 fluor cs: -2.9%; TRb-SRC2 inh: -5.9%; HTT aggregate: -3.7%; KDM4E inh: inconclusive; HTT ATP protect: -6.7%; FBPA coupling cs: -43.4*

How did CN(C)c1ccc(C(=C2C=CC(=[N+](C)C)C=C2)c2c(O)c(S(=O)(=O)O)cc3cc(S(=O)(=O)O)ccc23)cc1 do in these assays?
HTT ATP protect: -7.3%[10 µM]

What do the screens show for `C=CCN1CCc2c(cc(O)c(O)c2Cl)[C@H](c2ccccc2)C1`?
HTT ATP protect: -3.2%[1.9 µM]

How did COc1cccc(CC(=O)N2CCc3nc(-c4ccc(OC)cc4C)c4c(c3C2)CO[C@@H](c2ccccc2)C4)c1 do in these assays?
TR SRC2 fluor cs: -2.6%[11.2 µM]; TRb-SRC2 inh: 3.1%[11.2 µM]; KDM4E inh: -2.3%[11.4 µM]; HTT ATP protect: 4.5%[10 µM]; FBPA coupling cs: 1.3

Results for Cc1cc(C)n(-c2nc(Nc3ccccc3C)nc(-n3nc(C)cc3C)n2)n1 ?
TR SRC2 fluor cs: -1.3%; TRb-SRC2 inh: -4.2%; HTT aggregate: -24.0%; KDM4E inh: 1.8%; HTT ATP protect: -16.2%

Results for C=C1c2cccc(O)c2C(O)=C2C(=O)[C@]3(O)C(O)=C(C(N)=O)C(=O)C(N(C)C)C3C(O)C12 (some centres undefined) ?
TR SRC2 fluor cs: 39.8µM*[quencher]; TRb-SRC2 inh: 11.4%; KDM4E inh: 8.91µM*; FBPA coupling cs: -5.4

What do the screens show for `CC1=C(C(=O)Nc2ccc(C)cc2C)C(c2ccccc2F)n2nc(SCC(=O)c3ccc(C)cc3)nc2N1` (centres undefined)?
TR SRC2 fluor cs: 0.0316µM*[quencher]; TRb-SRC2 inh: -17.7%

What do the screens show for `CCOC(=O)CCCNC(=O)N1CCc2nc(COc3ccccc3)c3c(c2C1)CO[C@@H](C)C3`?
TR SRC2 fluor cs: -3.7%[11.2 µM]; TRb-SRC2 inh: -0.2%[11.2 µM]; KDM4E inh: -3.4%[11.4 µM]; HTT ATP protect: -20.1%[10 µM]; FBPA coupling cs: -0.2

Results for COc1ccc(OC)c(C2/C(=C(\O)c3ccc(OC)c(Cl)c3)C(=O)C(=O)N2CCN(C)C)c1 (centres undefined) ?
TR SRC2 fluor cs: -2.7%; TRb-SRC2 inh: -20.8%; HTT aggregate: -11.1%; KDM4E inh: -25.3%; HTT ATP protect: -36.4%; FBPA coupling cs: 4.4

Results for CCCCC[C@H](O)/C=C/C=C/C=C/[C@@H](O)C/C=C\CCCC(=O)O ?
TR SRC2 fluor cs: 0.3%; TRb-SRC2 inh: -0.1%; KDM4E inh: 2.0%; HTT ATP protect: 16.8%; FBPA coupling cs: 0.7

What do the screens show for `NC(N)=NCCSSCCN=C(N)N`?
HTT ATP protect: -7.1%[1.9 µM]

How did COc1ccc(S(=O)(=O)NCC(c2ccc(N(C)C)cc2)N2CCCC2)cc1F (centres undefined) do in these assays?
TR SRC2 fluor cs: -1.8%; TRb-SRC2 inh: -3.3%

Results for Cc1cccc(NC(=S)NNC(=O)c2nn(C)cc2Cl)c1 ?
TR SRC2 fluor cs: 0.2%; TRb-SRC2 inh: -2.2%; HTT aggregate: -7.8%; KDM4E inh: 31.6µM*; HTT ATP protect: -29.6%; FBPA coupling cs: 0.3

Results for Cc1occc1C(=O)Nc1ccc(S(=O)(=O)N2CCCC2)cc1 ?
TR SRC2 fluor cs: -1.9%; TRb-SRC2 inh: -6.5%; HTT aggregate: 3.98µM*; KDM4E inh: -2.9%; HTT ATP protect: -20.9%[0.074 µM]; FBPA coupling cs: 3.0

Results for Cc1cccc(C)c1NC(=O)CSCC(=O)O ?
TR SRC2 fluor cs: -0.4%; TRb-SRC2 inh: -17.4%; HTT aggregate: 7.2%; KDM4E inh: 3.5%; HTT ATP protect: 4.5%; FBPA coupling cs: 5.2

How did CCN(CC)c1ccc(N=Cc2ccc(N(CC)CC)cc2O)cc1 do in these assays?
TR SRC2 fluor cs: 23.0%; TRb-SRC2 inh: -25.6%; HTT aggregate: -5.2%; KDM4E inh: inconclusive; HTT ATP protect: -23.3%; FBPA coupling cs: -13.5

What do the screens show for `CCN1CCN(c2ccc(N=Cc3ccc(O)cc3O)cc2)CC1`?
TR SRC2 fluor cs: -1.4%; TRb-SRC2 inh: -5.6%; KDM4E inh: 14.1µM*; FBPA coupling cs: -4.2

Results for COC(=O)N1[C@H](C)C=C[C@]1(Cc1ccccc1)C(=O)NCc1ccccn1 ?
TR SRC2 fluor cs: -1.3%; TRb-SRC2 inh: -3.2%; KDM4E inh: -2.4%; HTT ATP protect: 7.3%; FBPA coupling cs: -0.8

How did CCCCN(CC)S(=O)(=O)c1ccc(C(=O)Nc2nnc(CSC)o2)cc1 do in these assays?
TR SRC2 fluor cs: -2.9%; TRb-SRC2 inh: -11.2%; HTT aggregate: 10µM*; KDM4E inh: inconclusive; HTT ATP protect: -61.1%; FBPA coupling cs: 8.2

How did CCC(=O)OCCNc1cc(SCCC(=O)OC)c2nonc2c1[N+](=O)[O-] do in these assays?
TR SRC2 fluor cs: inconclusive; TRb-SRC2 inh: -1.5%; HTT aggregate: inconclusive; KDM4E inh: -10.7%; HTT ATP protect: 1.7%[10 µM]; FBPA coupling cs: -18.2

How did CCC(=O)OCCNc1cc(Sc2nccn2C)c2nonc2c1[N+](=O)[O-] do in these assays?
TR SRC2 fluor cs: -0.3%; TRb-SRC2 inh: -8.1%; HTT aggregate: 7.08µM*; KDM4E inh: 1.4%; HTT ATP protect: -96.3%[10 µM]; FBPA coupling cs: -0.9

How did Cc1cc(Nc2nnnn2-c2ccccc2)n(-c2ccc(Cl)cc2)n1 do in these assays?
TR SRC2 fluor cs: 1.0%; TRb-SRC2 inh: 0.9%; HTT aggregate: 15.8µM*; KDM4E inh: -4.1%; HTT ATP protect: 9.4%[10 µM]; FBPA coupling cs: 0.0
